In the library only some 7.4% were active in any assay of this set; here they are far more common.
FLuc counter: inhibits or activates purified firefly luciferase, miR-21 counter-screen. AID 588342. P08659. Potency, µM (titrated, usually from 57.5 µM), most hits filed as inhibitors. 360,000 tested, 6.9% active. purified FLuc, Km substrates, luminescence inhibition; note: nearly all actives have a fitted effect of over 55% in size
Target sequence (P08659 whole entry, looked up): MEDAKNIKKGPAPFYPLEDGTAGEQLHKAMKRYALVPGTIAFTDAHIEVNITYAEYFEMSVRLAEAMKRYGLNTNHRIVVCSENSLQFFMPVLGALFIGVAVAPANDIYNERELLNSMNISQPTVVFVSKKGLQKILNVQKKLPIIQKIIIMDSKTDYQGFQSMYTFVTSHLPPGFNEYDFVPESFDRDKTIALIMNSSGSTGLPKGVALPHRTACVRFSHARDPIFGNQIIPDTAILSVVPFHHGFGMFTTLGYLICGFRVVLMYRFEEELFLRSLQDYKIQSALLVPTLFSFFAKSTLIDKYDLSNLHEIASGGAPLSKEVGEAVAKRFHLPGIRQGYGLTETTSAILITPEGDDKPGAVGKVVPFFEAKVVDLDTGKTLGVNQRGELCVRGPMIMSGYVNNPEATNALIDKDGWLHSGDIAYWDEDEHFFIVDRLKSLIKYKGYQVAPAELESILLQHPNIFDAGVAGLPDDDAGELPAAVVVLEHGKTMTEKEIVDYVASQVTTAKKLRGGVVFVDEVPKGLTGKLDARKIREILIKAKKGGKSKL
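Biochemical qHTS of compounds, final roughly 60 µM downward over six points, against 10 nM purified firefly luciferase using Km concentrations of substrates (10 uM D-luciferin, 10 uM ATP) in Tris acetate pH 7.5 buffer; luminescence output.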
NPC1 promoter act: activates the NPC1 promoter; 320,000 tested, 2.4% active; Huh7 NPC1 promoter luciferase reporter, 24 h; Potency, µM (titrated, usually from 9.22 µM), actives largely listed as activators; note: nearly all actives have a fitted effect of over 60% in size
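Quantitative HTS used a cell-based reporter: Huh7 cells stably bearing the NPC1 promoter upstream of luciferase were treated with compounds for 24 h, and promoter activation was read as luminescence.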
ELG1 genotoxic: inducers of genotoxicity in HEK293T ELG1-luciferase cells. HEK293T ELG1-luciferase reporter, luminescence, 16 h. Potency, µM (top dose mostly 46 µM), actives largely listed as activators. 330,000 tested, 1.3% active. AID 504466; note: nearly all actives have a fitted effect of over 60% in size
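DMSO vehicle served as control against compound-treated ELG1-luciferase HEK293T cells; exposure lasted 16 hr at 37 °C and 5% CO2, followed by ONE-Glo luminescence detection after 30 min.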
Rab9 prom act: activators of Rab9 promoter | Potency, µM (series often up to 9.22 µM), usual class: activators | AID 485297 | 320,000 tested, 2.8% active | Huh7 Rab9 promoter-luciferase reporter, luminescence, 24 h; note: nearly all actives have a fitted effect of over 60% in size
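Quantitative HTS format; Huh7 Rab9-luciferase reporter cells (1500/well) receive compound 2 h post-plating, incubate 24 h at 37 °C, then get luciferase reagent for 10 min before luminescence reading.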
SMN2 splice enh: increases expression of the SMN2 splice variant. Potency, µM (titrated, usually from 46.1 µM), most hits filed as activators. 210,000 tested, 2.8% active. HEK293 SMN2-luciferase splicing reporter, luminescence, 30-36 h; note: nearly all actives have a fitted effect of over 55% in size
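qHTS luciferase splicing reporter: luminescence rises when SMN2 exon 7 is included in transfected HEK293 cells. Compound exposure lasted 30-36 h at 37C, with 4.5 mM final sodium butyrate as control, followed by a ONE-Glo read.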
Each line names hits and unclear results; the compound was inactive in the other large screens. Calls come from the whole dose curve; as a rule, active = well fitted curve in the direction sought with a large enough effect; inconclusive = small, poorly fitted or top-dose-only effect, or another doubt; inactive = no such curve, though single readings can be large; an effect the other way counts as inactive or inconclusive.

O=C(NNC(=O)c1ccc([N+](=O)[O-])cc1)c1ccncc1	none
CC(C)[C@H](NS(=O)(=O)c1ccccc1)C(=O)Nc1nccs1	none (no result: FLuc counter, NPC1 promoter act, Rab9 prom act, SMN2 splice enh)
CN(C)c1ccc(C(=O)OCC(=O)NCCCc2ccccc2)cc1	none (no result: SMN2 splice enh)
COc1ccc(-c2cc3nc(C)cc(C)n3n2)cc1	FLuc counter 7.6µM, NPC1 promoter act 3.2µM, ELG1 genotoxic inconclusive, Rab9 prom act 3.5µM, SMN2 splice enh 10µM
Cc1ccc(C(=O)Oc2cc(-c3ccccc3)no2)cc1	none
COC(=O)c1cn(NC(=O)C2CCCCC2)c(=O)c2ccccc12	Rab9 prom act 6.31µM
COc1ccc(CC(=O)N/N=C/c2ccc(Cl)s2)cc1OC	none (no result: SMN2 splice enh)
CCC(=O)Nc1ccc2c(c1)OCCO2	none
C=CCn1c(SCC(=O)Nc2nccs2)nnc1-c1ccco1	none
Cc1ccc(-c2cc(C(=O)NCC3CCCO3)c3ccccc3n2)cc1C (centres undefined)	FLuc counter 6.75µM
CC1Cc2ccccc2N1C(=O)COC(=O)CCc1nc2ccccc2c(=O)[nH]1 (centres undefined)	none
CCCCc1ccc(/C=C2\C(=O)c3ccccc3C(O)=C2C(=O)OCC)cc1	FLuc counter 10.7µM
CCOc1ccccc1NC(=O)CSc1nccn1Cc1ccc(F)cc1	none (no result: NPC1 promoter act, ELG1 genotoxic, Rab9 prom act, SMN2 splice enh)
COc1ccc(Cc2nc3ccc(C(=O)N4CCCC4)cc3o2)cc1	FLuc counter 13.5µM, NPC1 promoter act 3.16µM, ELG1 genotoxic inconclusive, Rab9 prom act 2.24µM (no result: SMN2 splice enh)
CCCC(=O)Nc1ccc(Cl)c(NC(=O)c2cccc(OC)c2)c1	none
CNC(=O)C1CCC(Cn2c(=O)c3sccc3n(CC(=O)Nc3ccc(C)c(C)c3)c2=O)CC1 (centres undefined)	none (no result: NPC1 promoter act, ELG1 genotoxic, Rab9 prom act, SMN2 splice enh)
O=C1C(C=NCc2ccncc2)=C(O)c2ccccc21	none
COc1ccc(C(=O)COc2cccc(NC(=O)c3ccco3)c2)cc1	FLuc counter 15µM
Cc1c(Cl)sn(-c2ccc(Cl)cc2)c1=O	FLuc counter 8.5µM
CC(C)C(=O)N1CCN(c2ccc(NC(=O)c3cccs3)cc2)CC1	none
O=C(COc1ccc(Cl)cc1Cl)NC(=S)Nc1ccccc1C(=O)O	FLuc counter 6.75µM (no result: SMN2 splice enh)
CCNC(=O)c1ccccc1-c1nc(-c2ccccc2OC)no1	FLuc counter inconclusive (no result: SMN2 splice enh)
O=C(Nc1c(C(=O)O)[nH]c2ccc(F)cc12)c1cccc(C(F)(F)F)c1	FLuc counter inconclusive (no result: SMN2 splice enh)
Nc1ccc(S(=O)(=O)NC2(C(F)(F)F)NC(=O)N(c3cccc(Cl)c3)C2=O)cc1 (centres undefined)	none (no result: NPC1 promoter act, ELG1 genotoxic, Rab9 prom act)
O=C(c1cccc(Br)c1)c1coc2ccc(O)cc12	FLuc counter 3µM, NPC1 promoter act inconclusive, ELG1 genotoxic inconclusive, Rab9 prom act inconclusive (no result: SMN2 splice enh)
CNC(C)C#Cc1ccc2oc3cccc(OC)c3c(=O)c2c1 (centres undefined)	FLuc counter 15µM, ELG1 genotoxic inconclusive, Rab9 prom act inconclusive (no result: SMN2 splice enh)
Cc1csc(NC(=O)C2=NN(c3ccccc3)C(=O)CC2)n1	none
Cc1cc(C(=O)N/N=C/c2ccccn2)n[nH]1	FLuc counter inconclusive
COCCNC(=S)N/N=C/c1ccccc1C(=O)O	none
Cc1ccc2oc(-c3cc(NC(=O)c4ncn[nH]4)ccc3O)nc2c1	FLuc counter 2.7µM (no result: SMN2 splice enh)
Nc1nc(C2CCCN2S(=O)(=O)c2ccc(Cl)cc2)cs1 (centres undefined)	none
Cc1cccc(NC(=O)C(=O)NCC2CCCO2)c1 (centres undefined)	FLuc counter 21µM, NPC1 promoter act 2.5µM, ELG1 genotoxic inconclusive, Rab9 prom act 0.71µM (no result: SMN2 splice enh)
CCCCOc1ccc(C(=O)Nc2cc(C)c(OCC(=O)N3CCOCC3)c(C)c2)cc1	FLuc counter 2.1µM
COC(=O)c1cc(=O)c(O)c2c(O)c(O)ccc2c1	none (no result: FLuc counter, NPC1 promoter act, ELG1 genotoxic, Rab9 prom act)
O=C(Nc1nnc(-c2ccc(F)cc2)s1)c1ccco1	FLuc counter 2.7µM, NPC1 promoter act 2.8µM, ELG1 genotoxic inconclusive, Rab9 prom act 3.2µM (no result: SMN2 splice enh)
CN(C)c1ccc(NC(=O)c2ccc3nc[nH]c3c2)cc1	FLuc counter 13µM, NPC1 promoter act inconclusive, ELG1 genotoxic inconclusive, Rab9 prom act inconclusive (no result: SMN2 splice enh)

Bioassay records as filed in PubChem BioAssay.
